Outcome and AC50 data for four compounds are collected here from PubChem BioAssay (EPA / NIEHS).

Experiment [1] addresses human Adenosine A1 Receptor (AdoRA1), ADORA1 (gene 134) (UniProt P30542). The experiment in a line: NVS_GPCR_hAdoRA1: NovaScreen (NVS) G Protein-Coupled Receptor Assay for human Adenosine A1 Receptor (AdoRA1) (AID 2283254). The procedure: NVS_GPCR_hAdoRA1 is a biochemical, single-readout assay that uses extracted gene-proteins from Human cortical membranes in a tissue-based cell-free assay. Measurements were taken 1 hour after chemical dosing in a 96-well plate.NVS_GPCR_hAdoRA1 is one of one assay component(s) measured or calculated from the NVS_GPCR_hAdoRA1 assay. It is designed to make measurements of radioligand binding, a form of binding reporter, as detected with scintillation counting signals by Filter-based radiodetection technology.Data from the assay component NVS_GPCR_hAdoRA1 was analyzed into 1 assay endpoint. This assay endpoint, NVS_GPCR_hAdoRA1, was analyzed in the positive analysis fitting direction relative to DMSO as the negative control and baseline of activity. Using a type of binding reporter, loss-of-signal activity can be used to understand changes in the binding as they relate to the gene ADORA1. Furthermore, this assay endpoint can be referred to as a primary readout, because the performed assay has only produced 1 assay endpoint. To generalize the intended target to other relatable targets, this assay endpoint is annotated to the gpcr intended target family, where the subfamily is rhodopsin-like receptor. […]

The target of experiment [2] is rat Adrenergic Receptor, Alpha 2 (Adra2), Non-selective Binding, Adra2a (gene 25083) (UniProt P22909). The experiment in a line: NVS_GPCR_rAdra2_NonSelective: NovaScreen (NVS) G Protein-Coupled Receptor Assay for rat Adrenergic Receptor, Alpha 2 (Adra2), Non-selective Binding (AID 2283299). An outline of the steps:
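Rat cortical membranes, radioligand competitive displacement read by filter-based scintillation counting 1.25 hours after dosing. Primary screen in duplicate at 25 uM; actives followed up in concentration series.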

Experiment [3] deals with rat Neonicotinoid receptor (NNR), Chrna7 (gene 25302) (UniProt Q05941). The experiment can be described thus: NVS_LGIC_rNNR_BungSens: NovaScreen (NVS) Ligand-Gated Ion Channel Assay for rat Neonicotinoid receptor (NNR) (AID 2283315). An outline of the steps: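 Radioligand displacement binding on rat cortical membranes, 2.5 h incubation, filtration and scintillation counting. Loss of specific binding fitted relative to DMSO.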

Records with an inconclusive call do not appear. Active and inactive are the calls of the source. Rule for the calls: active = hit-call score of the fitted dose curve at least 0.9, where 1 is the maximum; inconclusive = response in the unintended direction; inactive = score below 0.9.

Sequence of human Adenosine A1 Receptor (AdoRA1), ADORA1 (gene 134) (P30542 whole entry, looked up): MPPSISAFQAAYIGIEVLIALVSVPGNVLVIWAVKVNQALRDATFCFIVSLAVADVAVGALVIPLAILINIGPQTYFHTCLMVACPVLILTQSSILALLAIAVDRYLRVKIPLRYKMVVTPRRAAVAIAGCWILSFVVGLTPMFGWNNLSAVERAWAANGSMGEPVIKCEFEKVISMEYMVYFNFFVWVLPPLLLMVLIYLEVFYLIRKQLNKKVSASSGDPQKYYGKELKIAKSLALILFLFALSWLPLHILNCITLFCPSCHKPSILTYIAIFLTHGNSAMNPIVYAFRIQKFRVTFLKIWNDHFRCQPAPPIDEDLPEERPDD
Sequence of rat Neonicotinoid receptor (NNR), Chrna7 (gene 25302) (Q05941 whole entry, looked up): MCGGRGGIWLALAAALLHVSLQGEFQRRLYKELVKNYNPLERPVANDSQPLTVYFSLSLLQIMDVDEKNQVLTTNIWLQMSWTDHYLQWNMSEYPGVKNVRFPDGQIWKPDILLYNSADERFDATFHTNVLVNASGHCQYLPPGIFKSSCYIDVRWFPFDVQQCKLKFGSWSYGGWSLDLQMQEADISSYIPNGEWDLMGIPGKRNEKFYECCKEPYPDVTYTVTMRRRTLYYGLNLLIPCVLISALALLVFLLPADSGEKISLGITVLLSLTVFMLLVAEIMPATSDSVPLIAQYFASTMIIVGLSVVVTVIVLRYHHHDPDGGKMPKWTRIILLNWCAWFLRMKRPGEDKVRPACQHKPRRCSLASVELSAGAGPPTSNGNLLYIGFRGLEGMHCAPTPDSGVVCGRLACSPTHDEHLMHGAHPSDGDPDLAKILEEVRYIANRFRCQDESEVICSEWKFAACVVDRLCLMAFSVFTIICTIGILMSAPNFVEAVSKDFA
Sequence of rat Adrenergic Receptor, Alpha 2 (Adra2), Non-selective Binding, Adra2a (gene 25083) (P22909 whole entry, looked up): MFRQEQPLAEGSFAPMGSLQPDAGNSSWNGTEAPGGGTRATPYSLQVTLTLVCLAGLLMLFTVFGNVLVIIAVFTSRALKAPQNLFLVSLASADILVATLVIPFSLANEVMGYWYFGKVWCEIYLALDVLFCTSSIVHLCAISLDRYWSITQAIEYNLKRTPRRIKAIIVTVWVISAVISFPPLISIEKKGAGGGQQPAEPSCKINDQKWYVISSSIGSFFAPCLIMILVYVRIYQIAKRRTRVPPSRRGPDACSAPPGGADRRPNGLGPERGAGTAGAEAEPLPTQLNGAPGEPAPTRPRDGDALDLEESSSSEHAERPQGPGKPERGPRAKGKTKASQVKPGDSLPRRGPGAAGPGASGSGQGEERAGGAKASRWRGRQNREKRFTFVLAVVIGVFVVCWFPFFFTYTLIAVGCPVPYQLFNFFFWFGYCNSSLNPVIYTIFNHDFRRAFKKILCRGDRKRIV

In the case of `Cc1c(Cl)c(=O)oc2cc(O)ccc12`, the result in experiment [1] was inactive.
With `COc1cc2ncnc(Nc3cccc(Cl)c3)c2cc1OC`, in experiment [1], the AC50 was 9.94 µM (active).
As to `CCn1c2ccccc2c2cc(N)ccc21`, in experiment [2], the AC50 is 25 µM (active).
For the compound `CSc1nnc(C(C)(C)C)c(=O)[nH]1`, in experiment [3], the call was inactive.

For orientation: AC50 means the concentration giving half of the maximal activity seen.
